Data taken from PubChem BioAssay AID652016 (National Center for Advancing Translational Sciences (NCATS), 2013).
Records with an inconclusive call do not appear. A call without a number means that no potency is given here. The source made the active and inactive calls. The call rests on the fitted dose curve; in most records, active means well fitted inhibition curve with a large enough effect; inconclusive means small, poorly fitted or top-dose-only effect; inactive means flat fitted curve, though single readings scatter.

What follows are compounds tested against Luciferin 4-monooxygenase (Photinus pyralis) (UniProt P08659) (assay: qHTS Assay for Inhibitors of Firefly Luciferase from the GSK Published Protein Kinase Inhibitor Set). Details: purified firefly luciferase, luminescence inhibition; series mostly up to 57.5 µM.
Text: FLuc (firefly luciferase) is the prototypical bioluminescent reporter gene from Photinus pyralis.[1] The enzyme catalyzes the oxidation luciferin via luciferin-AMP to produce light. FLuc is used in cell-based reporter gene-based assays for screening small molecule chemical libraries. However, small molecule luciferase inhibitors present in most large chemical libraries are often enriched in the output of high throughput screens using this reporter sometimes complicating interpretation and candidate selection.
RLuc is a bioluminescent reporter gene luciferase from Renilla reniformis, also known as the sea pansy. RLuc uses the luciferin substrate coelenterazine. RLuc is often used in combination with the nonhomologous luciferase FLuc (firefly luciferease) as a trasfection or pathway normalization control. Recently, non-homologous reporters have been described for high throughput screening 'coincidence' reporter gene strategies.
1. Fan F, Wood KV (2007) Bioluminescent assays for high-throughput screening. Assay Drug Dev Technol 5: 127-136.
2. Thorne N, Inglese J, Auld DS (2010) Illuminating insights into firefly luciferase and other bioluminescent reporters used in chemical biology. Chem Biol 17: 646-657.
3. […] Chem Biol 19: 1060-1072.
4. Michelini E, Cevenini L, Mezzanotte L, Coppa A, Roda A (2010) Cell-based assays: fuelling drug discovery. Anal Bioanal Chem 398: 227-238.
5. Cheng KC, Inglese J (2012) A coincidence reporter-gene system for high-throughput screening. Nat Methods 9: 937.
Biochemical firefly luciferase enzyme assay
NCGC Assay Protocol Summary:
Reagents: 50mM Tris acetate, pH 7.5; 10mM Mg acetate; 10uM D-luciferin (Sigma #L9504); 10uM ATP; 0.01% Tween-20; 0.05% BSA; 10nM P. pyralis luciferase (Sigma #L9506)
Control compounds used were two known firefly luciferase inhibitors (compounds (2) and (5) in Auld et al., 2010), and DMSO.
Three microliters containing firefly luciferase substrates in buffer (final concentrations: 50mM Tris acetate, pH 7.5, 10mM Mg acetate, 0.01% Tween-20, 0.05% BSA, 10uM D-luciferin, and 10uM ATP) are dispensed into each well of a Greiner white, solid-bottom 1536-well format plate using a flying reagent dispenser (FRD). These assay plates were then treated with 23nL of compound or DMSO using a Kalypsys pin tool, which allows for delivery of a 7-point interplate titration of each compound to the assay plates (quantitative HTS), with final compound concentrations ranging from approximately 60uM to 300pM. One microliter of firefly luciferase in 50mM Tris-acetate buffer was then delivered by FRD to each well for a final enzyme concentration of 10nM. Luciferase activity was then measured using an Envision plate reader (PerkinElmer), with an average incubation time of 5 min.
Potency means the concentration at half of the fitted maximal effect.

Luciferin 4-monooxygenase (Photinus pyralis), sequence (P08659 whole entry, looked up): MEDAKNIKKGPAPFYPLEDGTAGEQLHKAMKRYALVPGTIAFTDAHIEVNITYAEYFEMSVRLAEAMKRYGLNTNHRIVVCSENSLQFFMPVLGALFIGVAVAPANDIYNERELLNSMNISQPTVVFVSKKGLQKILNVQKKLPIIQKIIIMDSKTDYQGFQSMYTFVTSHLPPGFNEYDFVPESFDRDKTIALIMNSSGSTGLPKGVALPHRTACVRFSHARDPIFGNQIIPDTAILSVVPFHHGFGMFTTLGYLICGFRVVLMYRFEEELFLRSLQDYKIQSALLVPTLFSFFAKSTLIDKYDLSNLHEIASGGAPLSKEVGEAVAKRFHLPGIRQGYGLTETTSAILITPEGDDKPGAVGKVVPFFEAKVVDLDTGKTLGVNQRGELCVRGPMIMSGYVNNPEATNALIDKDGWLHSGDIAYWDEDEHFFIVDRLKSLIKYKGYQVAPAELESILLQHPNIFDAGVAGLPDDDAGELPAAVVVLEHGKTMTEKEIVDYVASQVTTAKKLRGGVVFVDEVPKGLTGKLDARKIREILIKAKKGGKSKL

Compound | Potency
COc1ccccc1Nc1ncc(-c2ccccc2)o1 | 1.03 µM (active)
Fc1ccc(-c2ncn(C3CCNCC3)c2-c2ccnc(Oc3ccc(Oc4ccccc4)cc3)n2)cc1 | inactive
CCn1c(-c2nonc2N)nc2cnc(Oc3cccc(NC(=O)c4ccc(OCCN5CCOCC5)cc4)c3)cc21 | inactive
COc1cc2ncn(-c3cc(OCc4ccccc4Cl)c(C(N)=O)s3)c2cc1OC | inactive
Nc1nccc(-c2c(-c3ccc(F)cc3)ncn2CCCN2CCOCC2)n1 | inactive
CS(=O)(=O)CCNCc1nc(-c2ccc3ncnc(Nc4ccc(F)c(Cl)c4)c3c2)cs1 | inactive
CC(=Nc1ccc(S(N)(=O)=O)cc1)c1c(O)[nH]c2ccccc12 | 3.66 µM (active)
COc1ccc(COc2ccc(Cc3cnc(N)nc3N)cc2OC)cc1 | inactive
COc1cc(Nc2ncc(-c3ccccc3)o2)cc(OC)c1 | 6.51 µM (active)
Cc1cc(O)cc(C)c1C=Cc1cncc(C(N)=O)c1 | inactive
FC(F)(F)CNc1nccc(-c2cnn3ncccc23)n1 | inactive
COc1cccc(-n2nc(C)c3c(NN=C(C)c4ccncc4)ncnc32)c1 | inactive
COc1ccc2ncnc(Nc3ccc(OCc4ccccc4)cc3)c2c1 | inactive
CC(C)COC(=O)c1ccc2[nH]c(O)c(C=Nc3ccc(S(N)(=O)=O)cc3)c2c1 | inactive
NC(=O)c1sc(-n2cnc3cc(C(F)(F)F)ccc32)cc1OCc1ccccc1Br | inactive
Cc1nn(C)c2cc(N(C)c3ccnc(Nc4cccc(S(N)(=O)=O)c4)n3)ccc12 | inactive
COc1ccc2nc3c4nc5ccc(OC)cc5c4c4c(=O)[nH]c(=O)c4c3c2c1 | inactive
Cc1nnc(-c2ccc(C)c(-c3ccc(C(=O)NCc4ccc(Cl)cc4)cc3)c2)o1 | inactive
CN1CCC(n2cnc(-c3ccc(F)cc3)c2-c2ccnc(N)n2)CC1 | inactive
CC(Oc1cc(-n2cnc3ccc(OCC4CCN(C)CC4)cc32)sc1C(N)=O)c1ccccc1C(F)(F)F (stereo not given) | inactive

Compound | Potency
COc1cccc(C=NNc2ncnc3c2cnn3-c2cccc(OC)c2)c1 | inactive
O=C(OC1CNC(C#Cc2cc3ncnc(Nc4ccc5c(ccn5Cc5cc(F)ccc5F)c4)c3s2)C1)N1CCOCC1 (stereo not given) | inactive
CS(=O)(=O)CCNCc1ccc(-c2ccc3ncnc(Nc4ccc(OCc5ccccc5)c(C(F)(F)F)c4)c3c2)o1 | inactive
COc1cc2ncnc(Nc3ccc4c(cnn4Cc4ccccc4)c3)c2cc1OC | inactive
CNC(=O)c1ncccc1Nc1nc(Nc2cc3c(cc2OC)CCCN3C(=O)CN(C)C)nc2[nH]ccc12 | inactive
Cc1ccc(C(=O)NC2CCCCC2)cc1-c1ccc(C(=O)NCC2CC2)cc1 | inactive
COc1cc2ncn(-c3cc(OCc4cccs4)c(C(N)=O)s3)c2cc1OC | inactive
Nc1ncc(-c2cccc(S(N)(=O)=O)c2)c2scc(-c3ccc(F)c(Cl)c3)c12 | inactive
COc1ccc(-c2oc3ncnc(N)c3c2-c2ccc(NC(=O)Nc3cc(C(F)(F)F)ccc3F)cc2)cc1 | inactive
COc1cc2ncn(-c3cc(OCc4ccccc4C(F)(F)F)c(C(C)=O)s3)c2cc1OC | inactive
CCS(=O)(=O)c1ccc(OC)c(Nc2ncc(-c3cccc(C(C)=O)c3)o2)c1 | inactive
CC(=O)NCc1cccc(C#Cc2cncnc2Nc2ccc(OCc3cccc(F)c3)c(Cl)c2)c1 | inactive
NC(=O)c1cccc(Nc2nccc(Nc3cccc4[nH]ncc34)n2)c1 | 13 µM (active)
Fc1ccc(-c2nn3ccccc3c2-c2ccncc2)cc1 | 1.16 µM (active)
COC(=O)Nc1nc2ccc(Oc3ccc(NC(=O)Nc4ccccc4)cc3)cc2[nH]1 | 14.6 µM (active)
CC(Oc1cc(-n2cnc3ccc(OCC4CCN(C)CC4)cc32)sc1C(N)=O)c1ccccc1Cl (stereo not given) | inactive
COC(=O)Nc1nc2ccc(Sc3ccc(NC(=O)Nc4cc(C(F)(F)F)ccc4F)cc3)cc2[nH]1 | inactive
CCCN1CCC=C(c2ccc(Nc3nc(Nc4ccccc4C(N)=O)c4cc[nH]c4n3)c(C)c2)C1 | inactive
Nc1ncnc2occ(-c3ccc(NC(=O)Nc4cc(C(F)(F)F)ccc4F)cc3)c12 | inactive
Cn1c(-c2nonc2N)nc2cnccc21 | inactive
